Bioassay records: PubChem BioAssay, National Center for Advancing Translational Sciences (NCATS)
TrxR1 inh: qHTS Assay for Inhibitors of Mammalian Selenoprotein Thioredoxin Reductase 1 (TrxR1): qHTS; actives 1% (n = 390,000); recombinant rTrxR1, NADPH fluorescence consumption, selenite substrate; Thioredoxin reductase 1, cytoplasmic (Rattus norvegicus), O89049; AID 588453, 2011; Potency, µM (highest dose often 114 µM), for inactives: top-dose activity change, negative = inhibition, most hits filed as inhibitors; further: on the % scale 0 is the no-effect control and ±100 the full control effect; nearly all actives have a fitted effect of over 65% in size
Target sequence (O89049 whole entry, looked up): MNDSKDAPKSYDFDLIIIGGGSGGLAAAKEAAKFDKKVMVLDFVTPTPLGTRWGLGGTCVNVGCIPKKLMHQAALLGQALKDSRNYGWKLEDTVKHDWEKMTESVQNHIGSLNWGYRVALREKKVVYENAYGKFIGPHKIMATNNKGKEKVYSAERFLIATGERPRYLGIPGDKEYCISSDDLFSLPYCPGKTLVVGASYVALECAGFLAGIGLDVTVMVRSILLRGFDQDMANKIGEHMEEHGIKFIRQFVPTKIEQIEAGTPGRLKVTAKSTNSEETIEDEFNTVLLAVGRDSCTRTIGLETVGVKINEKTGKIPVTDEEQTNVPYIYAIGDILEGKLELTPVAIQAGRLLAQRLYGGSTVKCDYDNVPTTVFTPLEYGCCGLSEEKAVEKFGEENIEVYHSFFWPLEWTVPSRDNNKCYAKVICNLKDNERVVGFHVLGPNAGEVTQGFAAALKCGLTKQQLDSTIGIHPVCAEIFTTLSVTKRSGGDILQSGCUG
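Rat TrxR1 (90 nM in the dispensed reagent) was pre-reduced with 400 uM NADPH for 5 min at room temperature, then incubated with compound for 15 min. After 400 uM selenite was added, NADPH fluorescence (Ex 340/Em 450 nm) was followed for 8 min.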
ALOX12 inh: Primary qHTS assay for inhibitors of human arachidonate 12S-lipoxygenase (ALOX12): Round 2 | Polyunsaturated fatty acid lipoxygenase ALOX12 (Homo sapiens), P18054 | purified 12hLO, xylenol orange hydroperoxide absorbance | Potency, µM (top dose mostly 108 µM), for the others: at the highest dose activity change, negative = inhibition, usual class: inhibitors | actives 1.1% (n = 580,000); further: on the % scale 0 is the no-effect control and ±100 the full control effect
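Purified human 12hLO (150 nM final) in 25 mM Hepes, 0.01% Triton X-100, pH 7.0 was preincubated 15 min at room temperature with compound. Then 40 uM arachidonic acid was added, 30 min. Hydroperoxide was read by Fe-XO absorbance ratio 573/405 nm.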
IDH1 R132H inh: qHTS for Inhibitors of mutant isocitrate dehydrogenase 1 (IDH1): qHTS; IDH1-R132H enzyme, NADPH consumption, diaphorase/resazurin fluorescence; Isocitrate dehydrogenase [NADP] cytoplasmic (Homo sapiens), O75874; actives 0.093% (n = 390,000); Potency, µM (titrated, usually from 76.6 µM), for inactives: top-dose activity change, negative = inhibition, usual class: inhibitors; AID 602179, 2012; further: on the % scale 0 is the no-effect control and ±100 the full control effect; nearly all actives have a fitted effect of over 65% in size
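IDH1-R132H (0.5 ug/mL) preincubated 30 min with compound, then NADPH (0.016 mM) and alpha-KG (2 mM) added; 80 min at RT, pH 7.5. Remaining NADPH coupled via diaphorase/resazurin to fluorescence (540/590 nm); concentration-response curves normalized to no-enzyme control.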
GRP78 ERSR act: qHTS for Inducers of the Endoplasmic Reticulum Stress Response (ERSR) in Human Glioma: qHTS; U87-MG GRP78 promoter luciferase reporter, 16 h; Potency, µM, for inactives: top-dose activation, actives largely listed as activators; actives 0.02% (n = 420,000); AID 602332, 2012; further: series mostly up to about 76 µM; % of control where 0% means no effect; nearly all actives have a fitted effect of over 35% in size
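Stably transfected U87-MG human glioma cells carrying a GRP78-based luminescent sensor were seeded at 1000 cells/well, pin-dosed with compounds and incubated 16 h. Luciferase reagent was then added, and end-point luminescence was read after 10 min at room temperature.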
TrxR1 substrate: qHTS Assay for Substrates of Mammalian Selenoprotein Thioredoxin Reductase 1 (TrxR1): qHTS | Thioredoxin reductase 1, cytoplasmic (Rattus norvegicus), O89049 | purified TrxR1 substrate turnover, NADPH consumption readout | Potency, µM (doses to about 114 µM), without a hit: top-dose activity change, negative = substrate turnover | actives 0.01% (n = 390,000); further: on the % scale 0 is the no-effect control and ±100 the full control effect; nearly all actives have a fitted effect of over 50% in size
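Rat TrxR1, dispensed at 90 nM, was prereduced with 400 uM NADPH (final) for 5 min at ~22 deg C, then incubated with compound 15 min before 400 uM selenite. A first-read NADPH fluorescence drop versus no-compound background flagged substrates.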
Anesthetic bind: qHTS Assay for Identification of Novel General Anesthetics; Ferritin light chain (Equus caballus), P02791; apoferritin/1-aminoanthracene competitive binding, fluorescence; Potency, µM (highest dose often 77.5 µM), for the others: at the top dose activity change, negative = displacement, hits mostly inhibitors; actives 0.074% (n = 350,000); AID 485281, 2010; further: on the % scale 0 is the no-effect control and ±100 the full control effect; nearly all actives have a fitted effect of over 20% in size
Target sequence (P02791 2-175 limits assumed): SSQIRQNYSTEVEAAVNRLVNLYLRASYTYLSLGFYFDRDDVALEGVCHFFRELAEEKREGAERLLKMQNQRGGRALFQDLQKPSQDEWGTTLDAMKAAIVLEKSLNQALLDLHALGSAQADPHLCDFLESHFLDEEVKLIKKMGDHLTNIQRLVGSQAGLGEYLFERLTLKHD
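Horse-spleen apoferritin (10 uM) in 50% saturated 1-aminoanthracene in PBS was incubated 10 min at room temperature with compound. Fluorescence (ex 380, em 535 nm) was normalized to free and bound 1-AMA, with concentration-response fitted by a four-parameter Hill equation.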
Starred values were filed as active, the others as inactive; ? = inconclusive; . = no result given; [ ] = dose if it differs, or a comment. Compounds with a hit are over-represented: about 1.7% of the library has one in this group of screens. The call rests on the fitted dose curve; in most records, active means well fitted curve in the direction sought with a large enough effect; inconclusive means small, poorly fitted or top-dose-only effect, or another doubt; inactive means no such curve, though single readings can be large; an effect the other way counts as inactive or inconclusive. Potency means the concentration at half of the fitted maximal effect.

SMILES	TrxR1 inh	ALOX12 inh	IDH1 R132H inh	GRP78 ERSR act	TrxR1 substrate	Anesthetic bind
COc1cc(-c2onc(C)c2C(=O)NCc2cccc(F)c2F)cc(OC)c1OC	.	12%	.	.	.	.
Cc1ccc(Nc2nc(-c3c(C)nc4ccccn34)cs2)cc1	-8%	?	-7%	-6%	-1%	-5%
COc1ccc(-c2cc(-c3ccco3)[nH]c(=O)c2C#N)cc1OC	16µM*	?	0%	0%	46%	-12%
COCc1cc(=O)n(CC(=O)Nc2ccc(OC)cc2)c(N2CCOCC2)n1	.	13%	.	.	.	.
COc1ccc(NC(=S)N2CCCN(Cc3cccc(Cl)c3)C2)cc1	13%	?	0%	-5%	1%	-6%
Cc1ccc(S(=O)(=O)N(CC(=O)NCC2CCCO2)c2ccccc2C)cc1 (centres undefined)	.	-17%	.	.	.	.
COc1cccc(CN2CCCN(S(=O)(=O)c3ccccc3)CCC(=O)NCC2)c1	.	53%	.	.	.	.
CC(=O)c1c(C)[nH]c(C(=O)C(C)Sc2ccc(F)c(Cl)c2)c1C (centres undefined)	.	45µM*	.	.	.	.
CC(=O)Oc1ccc2c(c1OC(C)=O)OCC1(O)Cc3c(cc(OC(C)=O)c(OC(C)=O)c3OC(C)=O)C21 (centres undefined)	.	.	.	-1%	.	-6%
COCCOC1CCN(C(=O)CCc2c[nH]c3ccccc23)CC1	.	30%	.	.	.	.
O=C(Nc1ccc2oc(-c3ccccc3)nc2c1)c1cccnc1	-5%[57.1 µM]	4%	6%	2%	-12%[57.1 µM]	-6%
Cc1ccc(Nc2n[nH]c(=S)s2)cc1	.	32µM*	9%	-4%	.	.
CCn1c(C)cc(C(=O)CSc2nc3cc([N+](=O)[O-])ccc3o2)c1C	.	3%	.	.	.	.
CCCCc1nn(CC(=O)N(C)Cc2cc(C)on2)c(=O)n1CC	.	65%	.	.	.	.
COCCOC(=O)/C(C#N)=C\c1ccc(O)c(OC)c1	.	-25%	.	.	.	.
CCCCc1cc(=O)oc2cc(C)cc(OC(C)C(=O)NC(Cc3c[nH]c4ccc(O)cc34)C(=O)O)c12 (centres undefined)	-2%	12%	17%	5%	55%	-6%
CC(C)CCn1c(SCC(=O)c2ccccc2)nc2c1c(=O)n(C)c(=O)n2C	.	18µM*	.	.	.	.
Cn1cccc1CN1CCC2(CC1)COc1ccccc1C(=O)N2	.	56µM*	.	.	.	.
Cc1ccc2c(c1)c1c(c(=O)n(-c3ccccc3)c(=O)n1CC(=O)N1CCCC1)n2C	5%[57.1 µM]	0%	-2%	0%	89%[57.1 µM]	7%
CN1\C(=C/C=C/C=C/C=[N+](C)C)C(C)(C)c2ccccc21	?	2%	46µM*	-6%	-8%	?
CC1CCN(C(=O)CCC[C@H]2NC[C@@H]3C[C@H]2CN(Cc2ccccc2)C3)CC1	.	10µM*	.	.	.	.
O=C(c1cc(COc2ccccc2F)[nH]n1)N1CCCC(CN2CCOCC2)C1 (centres undefined)	.	40%	.	.	.	.
COc1ccc(C2CC(=O)N3CN(Cc4ccco4)CSC3=C2C#N)cc1 (centres undefined)	?	?	10%	-5%	-5%	-22%
O=C(CN(CCc1ccccc1)C(=O)CNS(=O)(=O)c1ccccc1)NCc1ccco1	-56%	73%	3%	-4%	5%[57.1 µM]	-15%
CC(NC(=O)c1ccco1)c1nc2ccccc2n1Cc1ccc(Br)cc1 (centres undefined)	.	-5%	.	.	.	.
SMILES	TrxR1 inh	ALOX12 inh	IDH1 R132H inh	GRP78 ERSR act	TrxR1 substrate	Anesthetic bind
CC(=O)c1c(C)[nH]c(-c2csc(NCC(C)C)n2)c1C	.	24%	.	.	.	.
COc1ccc(C(C)=O)cc1CN1CCCCCCC1	.	7%	.	.	.	.
COc1ccc(C)cc1NC(=O)CSc1nnc(-c2ccco2)n1N	-14%	-17%	-2%	-4%	-8%	-14%
CCCOc1ccccc1/C=C1/C(=O)ON=C1C	8%	40µM*	-3%	-6%	7%	-5%
O=C1S/C(=C\c2ccc(N3CCOCC3)o2)C(=O)N1Cc1ccc(F)cc1	2.5µM*	.	2%	-3%	-11%[57.1 µM]	-13%
O=C(NCc1cccc(Cl)c1)c1ccc(-n2ccnc2)c2ccoc12	.	40µM*	.	0%	.	.
CCOc1cc(/C=C2/C(=O)ON=C2C)cc(Br)c1O	?	?	-10%	-9%	-7%[57.1 µM]	-8%
CCCCN(CC)C(=O)CSc1nc2n[nH]c(C)c2c(=N)n1-c1cccc(C)c1	16%	-15%	-11%	-2%	-1%	-6%
COc1ccnc(-c2nnc3ccc(N4CCc5ccccc5CC4)nn23)c1	.	50µM*	.	.	.	.
O=C1[C@H]2[C@@H](c3ccccc3)N[C@]3(CCCN(Cc4ccc(Cl)cc4)C3=O)[C@H]2C(=O)N1Cc1ccccc1	.	7.9µM*	?	-2%	.	.
O=C1c2ccccc2NC(c2ccc(-c3ccc(Br)cc3)o2)N1O (centres undefined)	-6%	20µM*	11%	-2%	10%	?
COc1ccccc1NC(=O)C1=C(C)NC(Nc2nc3ccccc3o2)=NC1c1ccccc1 (centres undefined)	.	-10%	.	.	.	.
COc1ccc(C=C2C=C(C(C)(C)C)C(=O)C(C(C)(C)C)=C2)cc1OC	11µM*	?	5%	13%	1%	?
Cn1ncc(C(=O)NCc2ccncc2)c1-n1cccc1	.	-7%	.	.	.	.
CC1Cc2cc(-c3csc(NC(=O)Cc4ccccc4)n3)ccc2N1S(C)(=O)=O (centres undefined)	22%	14%	2%	0%	9%	1%
COc1ccc(COCC(O)Cn2nc(-c3cc(C)ccc3C)c3ccccc3c2=O)cc1 (centres undefined)	.	23%	.	.	.	.
O=C(Nc1nccs1)c1ccc(S(=O)(=O)NCC2CCCCC2)cc1	14%	29%	-2%	0%	6%	14µM*
COc1ccc2c(=O)c3c(=O)n(Cc4ccco4)c(-c4ccco4)nc3oc2c1	14µM*	?	0%	2%	-2%	-22%
COc1cc(SC)ccc1C(=O)N[C@@H]1C=C(C(=O)N[C@H](C)C(N)=O)C[C@@H](O)[C@@H]1O	.	46%[176 µM]	.	.	.	.
